Data taken from PubChem BioAssay (NCATS).
Inconclusive results are not listed. A call without a number means that no potency is given here. Activity calls are given as the source filed them. The call rests on the fitted dose curve; in most records, active means well fitted inhibition curve with a large enough effect; inconclusive means small, poorly fitted or top-dose-only effect; inactive means flat fitted curve, though single readings scatter.

system: W2; experiment: qHTS profiling for inhibitors of Plasmodium falciparum proliferation (AID 504749); further: nearly all actives have a fitted effect of over 60% in size; settings: P. falciparum in erythrocytes, SYBR Green DNA, 72 h; series mostly up to 28.7 µM
Outline: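 Readout was DNA-dye fluorescence from lysed cultures, ex 485/em 535 nm. Parasitized red cells had grown 72 h with compound; data scaled between 0.29 uM artemisinin and DMSO wells and corrected using vehicle-only plates.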
Potency means the concentration at half of the fitted maximal effect.

Row | Compound | Potency
1 | CN(C)CCCN1c2ccccc2C(C)(C)c2ccccc21 | 4.26 µM (active)
2 | CCCCCCC(O)C/C=C/CCCCCCCC(=O)O (centres undefined) | inactive
3 | Cc1ccccc1OCC(O)CNCCOc1ccc(C(N)=O)cc1 (centres undefined) | inactive
4 | CC(Cc1ccc(O)c(O)c1)C(C)Cc1ccc(O)c(O)c1 (centres undefined) | 15.1 µM (active)
5 | Cc1c(C)c2c(c(C)c1O)CC[C@@](C)(CCC[C@@H](C)CCC[C@@H](C)CCCC(C)C)O2 | inactive
6 | CCCC(=O)Nc1ncnc2c1ncn2C1OC2COP(=O)(O)OC2C1OC(=O)CCC (centres undefined) | inactive
7 | Nc1ncnc2c1ncn2[C@@H]1O[C@H](COP(=O)(O)OP(=O)(O)OP(=O)(O)O)[C@@H](O)[C@H]1O | inactive
8 | Clc1cc(Cl)c(OCC#CI)cc1Cl | 10.7 µM (active)
9 | CC1(C)S[C@@H]2[C@H](NC(=O)[C@@H](NC(=O)N3CCNC3=O)c3ccccc3)C(=O)N2[C@H]1C(=O)O | inactive
10 | Cc1ccccc1 | inactive
11 | C=CCSSSCC=C | inactive
12 | CCCCC/C=C\C/C=C\CCCCCCCC(=O)O | inactive
13 | CCOC(C)=O | inactive
14 | O=C(O)CN(CCN(CC(=O)O)CC(=O)O)CC(=O)O | inactive
15 | NC1C2CN(c3nc4c(cc3F)c(=O)c(C(=O)O)cn4-c3ccc(F)cc3F)CC12 (centres undefined) | 6.75 µM (active)
16 | NC(=O)c1ncn(C2OC(CO)C(O)C2O)n1 (centres undefined) | inactive
17 | O=CCCCC=O | 13.5 µM (active)
18 | CCOC(=O)C1=C(C)NC(C)=C(C(=O)OCC)C1c1ccccc1C=CC(=O)OC(C)(C)C | 6.75 µM (active)
19 | CCCCCCOc1ccc(C(=N)N(CCCC)CCCC)c2ccccc12 | 3.38 µM (active)
